Laboratory results reported in ChEMBL document CHEMBL3988442, “University of Dundee, Small-Polar-MMV Screening Library” (2021).

Target: T1, Aspartate--tRNA(Asp/Asn) ligase (Mycobacterium tuberculosis (strain ATCC 25618 / H37Rv)) (UniProt P9WFW3)
T1 sequence (whole entry): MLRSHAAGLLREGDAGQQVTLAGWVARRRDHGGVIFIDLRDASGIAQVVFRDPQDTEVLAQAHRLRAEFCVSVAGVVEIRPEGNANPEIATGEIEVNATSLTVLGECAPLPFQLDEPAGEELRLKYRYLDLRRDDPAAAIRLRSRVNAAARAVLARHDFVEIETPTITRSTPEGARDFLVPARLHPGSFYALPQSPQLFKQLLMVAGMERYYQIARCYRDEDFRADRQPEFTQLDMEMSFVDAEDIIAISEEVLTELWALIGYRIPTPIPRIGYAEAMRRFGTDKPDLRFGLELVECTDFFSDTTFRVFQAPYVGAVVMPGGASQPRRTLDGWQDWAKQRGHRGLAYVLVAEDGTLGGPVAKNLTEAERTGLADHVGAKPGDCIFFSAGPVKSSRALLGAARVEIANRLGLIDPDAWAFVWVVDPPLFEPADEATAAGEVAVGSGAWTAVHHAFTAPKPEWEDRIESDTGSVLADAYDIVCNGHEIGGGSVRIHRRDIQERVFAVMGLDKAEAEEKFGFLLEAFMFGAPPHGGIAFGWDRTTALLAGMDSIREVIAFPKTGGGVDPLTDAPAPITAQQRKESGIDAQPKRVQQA
Experiment: Assay for Asp RNA synthetase-1 from Mycobacterium tuberculosis
Assay type: functional
Parameters: scale not given: in the data most compounds retested in dose-response had high values
Conditions: 30 µM

SMILES	Percent Effect
CCn1nc(C)c(CCn2ccnc2-c2cc3n(n2)CCCNC3)c1C	-1.76%
Cc1n[nH]c(C2CN(CC(=O)NCc3ccco3)CCO2)n1 (configuration not stated)	0.448%
c1ccc2c(N3CCCCC3Cn3cncn3)ncnc2c1 (configuration not stated)	0.172%
CCc1cc(N2CCCNCC2)n2nc(C)c(C)c2n1	-1.41%
O=C(CN1CCNCC1)N1CC[C@@H](c2ccc3ccccc3c2)[C@H](O)C1	-0.747%
NC(=O)C1CCN(Cc2cccc(NC(=O)c3ccsc3)c2)CC1	-1.25%
CCC(C(=O)NC)N(c1cccc(C)c1)S(C)(=O)=O (configuration not stated)	-2.86%
